Shiga toxin inh: A qHTS for Small Molecule Inhibitors of Shiga Toxin; Vero cells, Shiga toxin protein synthesis inhibition reporter; inhibition, % at 38.7 µM; hit rate 9.2% among 290,000; AID 2315, 2010; in the data active = inhibition mostly above about 28%, no sharp cut-off; inactive = mostly below about 43%; note: 0% is about no effect
Lassa entry inh: qHTS for Inhibitors of binding or entry into cells for Lassa Virus; hit rate 1.2% among 300,000; Lassa virus pseudotype entry inhibition, cell reporter; Potency, µM (titrated, usually from 37.9 µM), for the others: at the highest dose activity change, negative = inhibition, usual class: inhibitors; calls by dose curve; tested in HEK293 cells; note: potency is the fitted concentration of half-maximal effect; % is set by controls: 0 for no effect and ±100 for the full control effect; nearly all actives have a fitted effect of over 50% in size
MARV entry inh: qHTS for inhibitors of binding or entry into cells for Marburg Virus; hit rate 1.8% among 300,000; Potency, µM (series often up to 37.8 µM), for inactives: at the highest dose activity change, negative = inhibition, hits mostly inhibitors; AID 540276, 2011; Marburg virus pseudotyped entry inhibition, cell reporter; calls by dose curve; tested in HEK293 cells; note: potency is the fitted concentration of half-maximal effect; % is set by controls: 0 for no effect and ±100 for the full control effect
HCV inhibitor: qHTS Assay for Inhibitors of Hepatitis C Virus (HCV); Huh7.5.1 HCVcc-Cre infection, luciferase reporter, 44 h; hit rate 3.4% among 340,000; Potency, µM (highest dose often 41.8 µM), inactives show at the highest dose activity change, negative = inhibition, actives largely listed as inhibitors; active = well fitted inhibition curve with a large enough effect; inconclusive = small, poorly fitted or top-dose-only effect, or another doubt; inactive = no such curve, though single readings can be large or run the other way; note: potency is the fitted concentration of half-maximal effect; % is set by controls: 0 for no effect and ±100 for the full control effect
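Whole-lifecycle infectious HCVcc-Cre system; cells 1,000/well, compound then virus (~0.5 moi) added 4 h after plating, 44 h culture. Luciferase read 15 sec following 15 min substrate incubation, room temp.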
Cycloheximide cs: Cycloheximide Counterscreen for Small Molecule Inhibitors of Shiga Toxin; cell reporter, cycloheximide protein synthesis inhibition counterscreen; max response, %; hit rate 12% among 300,000; in the data active = max response mostly above about 13%, no sharp cut-off; inactive = mostly below about 14%; note: read at 38.3 µM for the half of the compounds with a filed dose; 0% is about no effect
FMDV inh: High Throughput Screening for Foot and Mouth Disease Virus Antivirals; Potency, µM (series often up to 57.9 µM), for the others: at the top dose activity change, negative = inhibition, actives largely listed as inhibitors; FMDV antiviral cell-based qHTS; hit rate 1.2% among 410,000; AID 1159524, 2015; calls by dose curve; tested in HEK293T cells; note: read-out not given here; potency is the fitted concentration of half-maximal effect; % is set by controls: 0 for no effect and ±100 for the full control effect; nearly all actives have a fitted effect of over 45% in size
* = called active by the depositor; ? = inconclusive; nt = no result shown; [ ] = remark or other dose. The list is not random: actives were taken first. Their share in the collection is about 13%.

SMILES	Shiga toxin inh	Lassa entry inh	MARV entry inh	HCV inhibitor	Cycloheximide cs	FMDV inh
c1ccc(-c2ccccc2OCCCN2CCCC2)cc1	-8.1	?	5.62µM*	-22.8%	-2.6	-20.4%
CC(C)OCCCNC(=O)C1CCC(=O)N1C1CCCC1 (stereo not given)	-1.9	11.0%	16.5%	-7.1%	-3.4	-5.4%
C/C(Cn1cnc([N+](=O)[O-])n1)=N\NC(=O)c1ccncc1	16.4	11.4%	-21.0%	28.8%	4.0	-9.7%
Cc1ccc(C(=O)CC2(O)C(=O)N(Cc3ccccc3)c3ccc(Br)cc32)cc1 (stereo not given)	nt	?	nt	nt	nt	-8.3%
CCCC(=O)NC(=S)Nc1ccc(NC(=O)c2cccs2)cc1	25.6	-0.2%	4.5%	?	12.2*	22.4%
C=CCn1c(SCc2ccc3nonc3c2)nnc1-c1cccs1	-6.2	1.2%	?	-16.3%	5.1	17.6%
Cc1cc(C)nc(SCc2nnc(SCC(=O)N3CCOCC3)o2)n1	20.6	?	?	3.8%	-0.8	-9.7%
CCC(=O)c1ccc(OCc2ccc(C(=O)OC)o2)c(OC)c1	52.2	14.1%	11.3%	-14.6%	28.2*	0.1%
Cc1cc(CNC(=O)c2cccc(OC3CCN(S(=O)(=O)N(C)C)CC3)c2)on1	128.1*	9.6%[46.1 µM]	12.2%[46.1 µM]	?	63.6*	-1.4%
O=C(c1ccc(F)cc1)c1cc2ccc(O)cc2oc1=O	25.3	8.3%[46.1 µM]	?	24.1%	12.0	9.2%
COc1cc(/C(C)=N/NC(=O)CN2CCN(S(=O)(=O)c3ccc(C)cc3)CC2)ccc1O	-7.0	nt	nt	-3.3%	0.6	-13.3%
CCCC(=O)NC(=S)Nc1ccc(Cl)cn1	54.9	?	?	-0.2%	30.0*	65.4%
CC(Oc1ccc2c3c(c(=O)oc2c1)CCCC3)C(=O)NCc1ccncc1 (stereo not given)	12.7	nt	nt	-12.7%	-0.5	-29.0%
CCOC(=O)c1c(C)[nH]c(C2=NNC(=Nc3ccccc3)SC2)c1C	29.6*	nt	1.3%	?	20.5*	0.0%
CC(C)C[C@H](NC(=O)N1CCn2c1nc1ccccc12)C(=O)NCc1ccc2c(c1)OCO2	37.6	?	?	-21.3%	4.9	1.8%
CC(=O)OC(C)(C)/C=C/C(=O)[C@](C)(O)[C@H]1[C@H](O)C[C@@]2(C)[C@@H]3CC=C4[C@H](C[C@H](O)C(=O)C4(C)C)[C@]3(C)C(=O)C[C@]12C	-13.5	0.291µM*	?	-16.5%	-3.5	17.8µM*
O=C(NNC(=O)c1ccccc1F)c1ccco1	40.3*	?	?	7.0%	13.6	22.6%
O=C(O)c1ccc2c(c1)OCO2	nt	nt	nt	nt	nt	-6.5%
O=[N+]([O-])c1ccc(-[n+]2c(-c3ccccc3)cc(-c3ccccc3)cc2-c2ccccc2)cc1	nt	nt	nt	-12.3%	-3.1	-11.9%
COc1cc2c(C(=O)O)c(C)n(C)c2cc1Br	-7.4	5.6%[46.1 µM]	-6.2%[46.1 µM]	4.9%	-3.1	-3.8%
CCCC(=O)NC(=S)Nc1cccc(C(C)=O)c1	10.6	9.7%	16.4%[46.1 µM]	-0.3%	12.8	20.9%
CCCCCN1C=CC(=C2C(=O)c3ccccc3C2=O)C=C1	-33.1	nt	nt	-7.5%	-14.9	2.82µM*
O=C(CCC1COc2ccccc2O1)NC1CCCCC1 (stereo not given)	27.3	1.3%	?	?	35.8*	58.8%
CCOc1ccccc1NC1c2ccccc2C(=O)N1c1ccc(C)cn1 (stereo not given)	-2.7	nt	nt	-13.4%	7.5	0.0%
NC(=O)c1c(-c2ccc(Cl)cc2Cl)csc1NC(=O)Cc1ccccc1	11.0	-11.6%	?	?	15.8*	?
SMILES	Shiga toxin inh	Lassa entry inh	MARV entry inh	HCV inhibitor	Cycloheximide cs	FMDV inh
Cc1ccc(CNC(=O)C2COc3ccccc3O2)cc1 (stereo not given)	35.3	nt	nt	14.9%	26.0*	65.3%
Cc1ccc(C(=O)CNc2ccc(Br)cc2)cc1	44.0*	?	?	-5.9%	10.2	41.9%
O=S(=O)(c1ccc(S(=O)(=O)N(Cc2ccc(F)cc2)C2CCCC2)cc1)N1CCCC1	-1.6	-16.5%	10µM*	17.4%	-7.1	-30.2%
Cc1ccc(CN2CCCCC2C(=O)Nc2ccc(Oc3cccnc3)cc2)o1 (stereo not given)	-5.4	-22.2%	?	?	13.0	5.0%
Cc1ccc(OCCNC(=O)/C=C/c2ccco2)cc1C	78.2*	nt	nt	-18.9%	9.9	-8.2%
CCOC(=O)C1CCN(C(=O)c2cc(S(=O)(=O)N3CCOCC3)ccc2C)CC1	nt	nt	nt	10.8%	nt	-6.9%
Cc1cc(/C=C2/C(=O)NC(=O)N(Cc3ccco3)C2=O)c(C)n1-c1ccccc1	40.0	11.7%	29.5%	2.9%	11.1	17.3%
NC(=O)c1c(NC(=O)Cc2cccs2)sc2c1CCC2	19.3*	-12.5%	2.5%	?	16.1*	1.3%
CCOC(=O)c1ccc(NC(=O)N2CCN(C(=O)C3CCCO3)CC2)cc1 (stereo not given)	-14.8	5.4%	23.2%[46.1 µM]	-7.7%	1.3	-14.9%
O=C(CSc1nccn1-c1ccccc1)Nc1nc2ccccc2s1	nt	11.0%[46.1 µM]	nt	nt	nt	-5.1%
Cc1cc(/C=C2/C(=O)N(C)C(=S)N2C)ccc1N1CCCC1	93.1*	-11.1%	?	-16.7%	32.0*	9.6%
C=CCn1c(-c2sccc2C)n[nH]c1=S	-7.7	1.0%	2.3%	3.4%	-1.9	-6.7%
Cc1ccc(OCC(=O)Nc2ccc3c(c2)OCCO3)cc1C	178.5*	?	?	-4.9%	31.5*	-21.0%
CC1CN(CCOc2ccc(Cl)cc2Cl)CC(C)O1 (stereo not given)	5.4	4.0%	-8.7%	-7.7%	-2.0	-16.3%
COc1ccccc1OCC(=O)NCC1(N(C)C)CCCCC1	nt	6.9%[46.1 µM]	-4.4%[46.1 µM]	nt	nt	-3.2%
COc1ccc2c(c1)-c1nc(N)sc1CC2	9.6	16.7%[46.1 µM]	-1.6%[46.1 µM]	?	2.6	26.6%
Cc1ccc(OCCC(=O)NNC(=O)c2cc(C)oc2C)cc1	nt	-5.7%[46.1 µM]	?	13.9%	nt	-12.1%
Cc1cccc(N2CCN(C(=O)C3CCN(c4nnc(-n5cccc5)s4)CC3)CC2C)c1 (stereo not given)	-5.2	-17.1%	22.3%	?	4.8	15.8µM*
O=C(CSc1nc2c([nH]c3ccccc32)c(=O)n1-c1ccccc1)N1CCCCC1	nt	-1.0%[46.1 µM]	nt	nt	nt	-3.3%
OC1(Cc2ccccc2)CCNCC1	7.0	8.1%	?	14.6%	-1.4	1.1%
COc1cc(/C=N/Nc2ccc(S(N)(=O)=O)cc2)cc(OC)c1OC	-4.4	?	?	10µM*	2.2	28.2µM*
O=C(N=Nc1c(O)[nH]c2ccccc12)c1cccs1	107.1*	?	?	-4.2%	39.0*	-6.3%
CCCCCCSc1cccc(-c2nc3ccccn3c2NCc2ccccc2)c1	nt	nt	nt	-22.1%	nt	25.1µM*
Cc1cccc(Nc2nc(-c3ccc4c(c3)OCCO4)cs2)c1	120.3*	?	?	-26.8%	43.6*	3.4%
CCOC(=O)c1c(C)[nH]c(C(=O)COC(=O)c2ccc(O)cc2)c1C	54.1*	?	5.2%[46.1 µM]	?	22.4*	4.2%

Source: PubChem BioAssay
